# Hits are enriched below; roughly 1.6% of the tested compounds scored in any of these assays.
# NSD2 inh: inhibitors of human histone methyltransferase NSD2. actives 0.54% (n = 310,000). O96028. inhibition, % at 12.5 µM. NSD2 peptide methylation, AlphaScreen, 120 min. AID 743445; in the data active = inhibition above about 50%
# UBC9 SUMO inh: SUMOylation inhibition; inhibition, % at 35 µM; actives 0.36% (n = 290,000); AID 2006; HTRF SUMOylation assay, SAE1/SAE2 + UBC9, in vitro; in the data active = inhibition above about 50%, passing the limit was not always enough
# SIRT5 block: blocks human SIRT5 desuccinylation of peptide | AID 652115 | actives 1.1% (n = 330,000) | Purified SirT5, succinyl-peptide AMC, trypsin-coupled fluorescence | Q9NXA8 | inhibition, % at 15 µM; in the data active = inhibition above about 15%
# Target sequence (Q9NXA8 whole entry, looked up): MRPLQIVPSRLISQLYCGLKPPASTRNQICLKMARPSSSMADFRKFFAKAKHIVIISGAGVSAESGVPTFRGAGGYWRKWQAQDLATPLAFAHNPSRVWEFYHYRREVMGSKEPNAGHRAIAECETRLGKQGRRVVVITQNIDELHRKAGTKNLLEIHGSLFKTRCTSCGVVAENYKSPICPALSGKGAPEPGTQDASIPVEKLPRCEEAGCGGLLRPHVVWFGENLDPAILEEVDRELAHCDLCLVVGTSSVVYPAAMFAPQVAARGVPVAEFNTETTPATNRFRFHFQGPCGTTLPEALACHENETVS
# CASP6 VEID inh: caspase-6 (human) enzyme inhibition; P55212; actives 0.53% (n = 350,000); purified caspase-6, Z-VEID-R110 cleavage fluorescence; inhibition, % at 12.5 µM;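 active = mean inhibition across replicates at least about 35%, with every replicate also reaching that limit, limit read from the data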;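 note: 0% = median of neutral control wells and 100% = no fluorescence left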
# Target sequence (P55212 24-179 limits assumed): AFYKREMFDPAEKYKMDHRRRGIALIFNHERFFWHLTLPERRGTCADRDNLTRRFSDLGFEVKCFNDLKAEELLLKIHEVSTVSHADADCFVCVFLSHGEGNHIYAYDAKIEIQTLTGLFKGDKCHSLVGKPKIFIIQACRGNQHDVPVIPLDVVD
# Target sequence (P55212 194-293 limits assumed): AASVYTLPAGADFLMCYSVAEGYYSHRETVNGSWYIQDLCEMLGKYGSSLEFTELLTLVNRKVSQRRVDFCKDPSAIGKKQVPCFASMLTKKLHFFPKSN
# The depositor's hits bear a star; x = no result given.
SMILES,NSD2 inh,UBC9 SUMO inh,SIRT5 block,CASP6 VEID inh
COc1cccc(-n2nnc3c(=O)n(CC(=O)NCC4CCCO4)cnc32)c1 (stereo unspecified),x,2.5,15.6*,1.7
Cc1cc(OCc2nnc(SC(C)C(=O)O)n2Cc2ccccc2)ccc1Cl (stereo unspecified),-2.8,13.7,23.7*,x
C[C@H](CO)N1C[C@H](C)[C@@H](CN(C)Cc2ccc(-c3ccccc3)cc2)Oc2ccc(NS(=O)(=O)c3ccccc3)cc2C1=O,x,x,8.1,-0.4
Nc1cccc(-c2csc(-n3ncc(C(=O)O)c3C(F)(F)F)n2)c1,0.0,12.9,29.1*,5.0
COc1cccc(C(=O)Nc2ccc3c(c2)OC[C@@H](C)NC[C@H](C)[C@@H](OC)CN(C)C3=O)c1,x,x,-3.5,-1.3
COC(=O)C1=C(C)N(C)C(=O)NC1c1cc2c(cc1[N+](=O)[O-])OCO2 (stereo unspecified),4.5,65.6*,-0.5,4.1
O=C(Nc1nnc(SCC(=O)N2CCCC2)s1)C1CC(=O)N(c2ccccc2)C1 (stereo unspecified),1.2,12.3,-0.3,-5.3
COc1ccc(S(=O)(=O)Nc2ccc3c(c2)CC(=O)N([C@@H](C)CO)C[C@H](C)[C@@H](CN(C)CC2CCCCC2)O3)cc1,x,x,16.3*,0.7
CC(C)CC#Cc1ccc2c(c1)O[C@@H](CN(C)C(=O)NC1CCCC1)[C@@H](C)CN([C@@H](C)CO)S2(=O)=O,x,x,15.6*,-0.6
O=C(Nc1cc([N+](=O)[O-])ccc1O)c1ccc2c(c1)C(=O)N(Cc1ccco1)C2=O,8.2,-0.8,8.3,41.5*
Nc1cccc2nsnc12,0.5,87.6*,1.4,2.3
CC(=O)Nc1ccc(N2C(=O)CSC2c2ccccc2)cc1 (stereo unspecified),0.7,8.4,10.8,-0.7
COc1cccc(CN2[C@@H](CO)[C@H](c3ccccc3)C23CN(C(=O)C2CCCC2)C3)c1,x,x,25.6*,1.8
Cc1ccc(S(=O)(=O)N2C[C@H]3[C@H]4C(=O)N(c5ccccc5)C(=O)[C@H]4C[C@H](OC(=O)NCc4ccccc4)[C@@]3(O)C2)cc1,x,x,21.6*,-2.4
C[C@H](CO)N1C[C@H](C)[C@H](CN(C)C(=O)Nc2ccccc2)Oc2ncc(/C=C/c3ccccc3)cc2C1=O,x,x,0.5,0.9
COc1cccc(NC(=O)N(C)C[C@@H]2Oc3cc(C#Cc4ccccc4)ccc3S(=O)(=O)N([C@H](C)CO)C[C@H]2C)c1,x,x,19.3*,-4.2
CCN(CC)c1ccc(/C=C2/C(=O)ON=C2C)cc1,6.9,19.4,5.7,0.5
COC(=O)[C@@]1(Cc2ccccc2)N=C(c2ccc(OCCCO)cc2)O[C@H]1c1ccccc1CN=[N+]=[N-],x,x,19.5*,0.7
Cc1cc(OC(F)F)ccc1NC(=S)NCCc1ccccc1,14.2,-15.2,1.6,1.9
C[C@H](CO)N1C[C@H](C)[C@H](CN(C)C(=O)NC2CCCC2)Oc2ncc(C#CCN(C)C)cc2C1=O,x,x,-0.2,-0.7
C[C@H](CO)N1C[C@H](C)[C@H](CN(C)Cc2ccncc2)Oc2ncccc2C1=O,x,x,-0.8,x
O=C(C[C@@H]1CC[C@H]2[C@@H](COC[C@@H](O)CN2C(=O)Nc2ccc(Cl)c(Cl)c2)O1)NCc1ccc(Cl)c(Cl)c1,x,x,15.5*,0.0
CC(C(=O)NCc1cccs1)N1C(=O)c2ccccc2C1=O (stereo unspecified),0.6,7.2,18.8*,-2.9
O=C(CCN1CCCCC1)NCC[C@@H]1CC[C@H](NC(=O)Cc2cccnc2)[C@@H](CO)O1,x,x,-3.2,x
CN(C)C(=O)C[C@H]1CC[C@@H]2[C@@H](COc3ccc(NC(=O)c4ccc(F)c(F)c4)cc3C(=O)N2C)O1,x,x,-5.1,2.3
SMILES,NSD2 inh,UBC9 SUMO inh,SIRT5 block,CASP6 VEID inh
COc1ccccc1C(=O)Nc1ccc2c(c1)C(=O)N(C)[C@H]1CC[C@H](CC(=O)Nc3cccc(C(C)C)c3)O[C@@H]1CO2,x,x,19.0*,-2.8
C[C@@H]1CN([C@H](C)CO)C(=O)CCCn2cc(nn2)CO[C@H]1CN(C)Cc1cccc(C(F)(F)F)c1,x,x,0.7,-0.7
CNC(=O)C[C@@H]1CC[C@@H]2[C@H](COc3ccc(NC(=O)c4cc(F)cc(F)c4)cc3C(=O)N2C)O1,x,x,16.4*,1.1
Cc1ccc(S(=O)(=O)Nc2ccc3c(c2)CC(=O)N([C@@H](C)CO)C[C@H](C)[C@@H](CN(C)C)O3)cc1,x,x,0.2,2.0
C[C@H]1CCCCO[C@H](CN(C)C(=O)Cc2ccccc2)[C@@H](C)CN([C@@H](C)CO)C(=O)c2cc(NC(=O)Cc3ccccc3)ccc2O1,x,x,2.4,-0.7
COC(=O)c1ccccc1CSc1nsc(/C=C/N(C)C)c1C#N,2.7,-8.0,0.7,37.3*
CNC[C@@H]1Oc2c(NS(=O)(=O)c3ccc(C)cc3)cccc2C(=O)N([C@H](C)CO)C[C@@H]1C,x,x,-4.3,-2.8
O=C(O)c1cc(S(=O)(=O)N2CCN(S(=O)(=O)c3ccc4ccccc4c3)CC2)ccc1Br,6.0,x,5.9,40.3*
CC(Sc1nnc(COc2ccc(Cl)cc2)n1Cc1ccccc1)C(=O)O (stereo unspecified),-1.7,12.5,-1.6,-3.4
C[C@H](NC(=O)C[C@H]1C[C@H]2c3cc(NS(C)(=O)=O)ccc3O[C@H]2[C@@H](CO)O1)c1ccccc1,x,x,-13.0,-0.8
O=C(COC(=O)CNC(=O)c1ccccc1)NC1CCCCC1,-1.8,x,-1.7,-1.4
O=C(Cn1cnc(S(=O)(=O)N2CCCC2)c1)Nc1cccc(Br)c1,-0.3,-1.1,18.9*,-3.5
O[C@H]1CN(Cc2cccs2)[C@@H](c2ccccc2)C[C@@H]1n1cc(-c2ccc(F)cc2)nn1,x,x,-5.3,-1.4
O=C(C[C@H]1C=C[C@H](NC(=O)c2ccccc2)[C@H](CO)O1)NCCc1ccncc1,x,x,1.8,41.0*
CC(C)(C)NC(=O)C(c1ccncc1)N(C(=O)c1csnn1)C1CC1 (stereo unspecified),0.9,2.0,x,x
COc1ccc(Cc2c(-c3cccc(Cl)c3)nc3ccc(C)cn23)c(C)c1,x,x,22.4*,-0.3
COc1ccc2c3c(n(C)c2c1)[C@H](CO)N(C(=O)CN(C)C)CC31CCN(C(=O)NC(C)C)CC1,x,x,3.8,-3.1
CC(=O)c1cc(N2CCOCC2)ccc1[N+](=O)[O-],1.1,2.5,15.5*,-0.7
C[C@H](NC(=O)C[C@H]1CC[C@@H]2[C@H](COC[C@H](O)CN2C)O1)c1ccccc1,x,x,1.7,-2.6
CCC/C(O)=C1\C(=O)CC(c2ccccc2)CC1=NCCc1c(C)[nH]c2ccccc12 (stereo unspecified),x,-25.1,-1.0,-1.9
COc1cccc(-c2cn(CC[C@@H]3CC[C@@H](NC(=O)CN(C)C)[C@@H](CO)O3)nn2)c1,x,x,10.3,-2.6
COc1ccc(CNC(=O)CNC(=O)[C@@H]2Cc3ccccc3CN2)cc1,-3.3,12.6,-0.7,-0.8
CN(C)c1ccc(C=c2c3ccccc3n3c2cc(-c2ccccc2)[n+]3C)cc1,4.0,x,x,18.6
O=C(COC(=O)Cc1ccc(S(=O)(=O)N2CCOCC2)s1)Nc1ccc(F)cc1F,-1.0,x,1.1,43.0*
CCCN(C)C[C@H]1Oc2cc(-c3ccncc3)ccc2S(=O)(=O)N([C@H](C)CO)C[C@H]1C,x,x,16.6*,0.2
C/C(=N/NC(=O)c1ccc(C)s1)c1cccc(NC(=O)c2ccoc2C)c1,2.0,14.4,17.4*,4.6
CN(C)CC(=O)N[C@H]1CC[C@H](CCNC(=O)C2CC2)O[C@H]1CO,x,x,-3.1,-17.4

# Compound activity deposited in PubChem by several laboratories.
